In all, about 370,000 compounds went through this assay and about 2,100 (0.57%) were called active. The entries come from a sample that favours actives as a whole. Unmarked numbers belong to inactive results.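 The calls were made as follows: active = inhibition above mean plus 3 SD of compounds lying within the high and low control bounds (cut at about 19% in these data); inactive = the rest.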
These compounds were tested against Group 3 secretory phospholipase A2 (Homo sapiens) (UniProt Q9NZ20) (assay: HGIII-sPLA2 enzyme inhibition – biochemical, QFRET, BODIPY PC-A2 liposome substrate, primary screen (AID 743126;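 also: 0% = median of test compound wells and 100% = no enzyme DMSO wells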)). Settings: QFRET BODIPY PC-A2 liposome hydrolysis, fluorescence; at 12.2 µM; active compounds read high.
Group 3 secretory phospholipase A2 (Homo sapiens), sequence (Q9NZ20 whole entry, looked up): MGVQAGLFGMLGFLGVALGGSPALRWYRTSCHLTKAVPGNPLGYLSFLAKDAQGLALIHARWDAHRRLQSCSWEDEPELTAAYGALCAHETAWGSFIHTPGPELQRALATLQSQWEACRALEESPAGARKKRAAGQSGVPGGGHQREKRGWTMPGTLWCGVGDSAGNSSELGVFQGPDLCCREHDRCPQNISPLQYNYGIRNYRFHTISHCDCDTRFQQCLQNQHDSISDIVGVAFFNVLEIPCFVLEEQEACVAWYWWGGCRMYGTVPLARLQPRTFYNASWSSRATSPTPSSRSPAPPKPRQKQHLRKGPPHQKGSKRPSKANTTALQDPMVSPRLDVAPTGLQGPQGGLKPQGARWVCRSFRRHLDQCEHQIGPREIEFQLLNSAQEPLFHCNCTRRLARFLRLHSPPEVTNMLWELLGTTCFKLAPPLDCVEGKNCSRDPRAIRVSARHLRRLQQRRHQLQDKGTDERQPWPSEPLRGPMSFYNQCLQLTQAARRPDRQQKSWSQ

Row | SMILES | inhibition
1 | O=C(CCNS(=O)(=O)c1ccccc1)Nc1ccc(Cl)cc1C(=O)c1ccccc1 | -26.4%
2 | CC1=CC(=Cc2sc3ccccc3[n+]2C)C=C(C)O1 | 5.85%
3 | C[C@]12CCC3C(CC[C@H]4[C@H](O)[C@H](O)CC[C@]34C)C1CC[C@@H]2O (stereo not given in full) | 11.6%
4 | CNC(=O)O/N=C(\N)Cc1csc2ccc(Cl)cc12 | -5.86%
5 | C[C@]12CCC3C(CC[C@H]4C[C@@H](O)CC[C@]34C)C1CC[C@@H]2O (stereo not given in full) | 21.1% (active)
6 | C[C@@]1([C@@H](NP(=O)(c2ccccc2)c2ccccc2)c2ccccc2)C[C@H]1CCO | -0.39%
7 | C[C@]12CC[C@H](O)CC1=C([N+](=O)[O-])CC1C2CC[C@@]2(C)C1CC[C@@H]2O (stereo not given in full) | -3.04%
8 | COc1ccc(C(=O)C2CN(C)CC2C(=O)c2ccc(OC)cc2)cc1 (stereo not given) | -10.5%
9 | O=C(COC(=O)c1ccccc1)Nc1ccc(Cl)cc1C(=O)c1ccccc1 | 21.3% (active)
10 | CN1CCN(C(=S)SCC(=O)Nc2ccc(Cl)cc2C(=O)c2ccccc2)CC1 | -21.3%
